Experimental findings from PubChem BioAssay (Tox21) are described below.

Records with an inconclusive call do not appear. Entries that show only a call come without a potency. Values without a mark were called inactive. Calls of active or inactive are those of the source. The call rests on the fitted dose curve.

Chain of D(2) dopamine receptor (Homo sapiens) (P14416 whole entry, looked up): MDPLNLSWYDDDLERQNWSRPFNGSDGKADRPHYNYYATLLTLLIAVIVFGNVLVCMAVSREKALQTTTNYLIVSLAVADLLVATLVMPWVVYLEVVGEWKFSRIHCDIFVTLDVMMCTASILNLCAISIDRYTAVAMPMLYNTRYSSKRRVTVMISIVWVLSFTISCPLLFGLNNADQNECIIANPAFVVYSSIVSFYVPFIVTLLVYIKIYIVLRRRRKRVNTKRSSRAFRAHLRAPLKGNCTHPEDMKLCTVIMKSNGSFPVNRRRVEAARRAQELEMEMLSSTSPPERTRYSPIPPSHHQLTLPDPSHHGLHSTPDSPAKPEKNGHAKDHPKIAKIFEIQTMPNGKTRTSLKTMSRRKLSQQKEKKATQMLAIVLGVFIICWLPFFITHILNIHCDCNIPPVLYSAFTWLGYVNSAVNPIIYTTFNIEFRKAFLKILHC

The test concerns the target D(2) dopamine receptor (Homo sapiens) (UniProt P14416). In words: Dopamine D2 receptor (DRD2) small molecule agonists, cell-based qHTS assay (AID 1963594). Further: nearly all actives have a fitted effect of over 35% in size. The settings on record: HEK293-DRD2 cAMP HTRF, agonist mode, 30 min; series mostly up to 92.4 µM. An excerpt:
National Center for Advancing Translational Sciences [NCATS]
Division of Preclinical Innovation [DPI]
U.S. Environmental Protection Agency [EPA]
National Institutes of Environmental Health Sciences [NIEHS]
National Toxicology Program [NTP]
U.S. Food and Drug Administration [FDA]
DRD2 is the D2 subtype of the dopamine receptor, which is coupled to Gi subtype of G protein-coupled receptor. This G protein-coupled receptor inhibits adenylyl cyclase activity. The DRD2-HEK293 cell line stably expressing D2 dopamine receptor can be used for screening agonists and antagonists of interactions between D2 and its ligands. The Hek293-DRD2 cAMP assay is based on HTRF technology. It measures changes of cAMP accumulation in response to Gi coupled GPCR activation or inhibition.
Tox21 Assay Protocol Summary:
DRD2-Hek293 cells were dispensed at 600 cells/3uL/well in 1536-well white plates using a Multidrop Dispenser. After the assay plates were incubated at a 37 C/5% CO2 incubator for 24 h, 1 uL of Ro20-1724 at final concentration of 0.1 mM was transferred to the assay plate by a Flying Reagent Dispenser. Following Ro20-1724 addition, 23 nL of compound dissolved in DMSO, positive controls or DMSO only was added to the assay plates via Wako pintool station. The assay plates were incubated at room temperature for 10 min. Next, 1 uL of NKH477 at 200nM was added into the plates. After the assay plates were incubated at room temperature for an additional 30 min, 2.5 ul/well of cAMP-d2 and 2.5 ul/well of anti-cAMP-cryptate were added respectively into the assay plates using a Flying Reagent Dispenser. The plates were incubated at room temperature for 1 h. The fluorescence intensity in the plates was measured at 340 nm excitation and 665 & 620 nm emission by an Envision plate reader.
Regarding `CCOC(=O)COc1ccc(C)cc1`, the Potency entry is “inactive”.
The same measure, in the same setting: then `O=c1[nH]cnc2nc[nH]c12`, with “inactive”; and `CN(C)c1ccc(CCO)cc1`, with “inactive”; and `C=CC(C)C#N` (stereo not given), with “inactive”.
The same measure, in the same setting: in the case of `CC1=CP(=O)(c2ccccc2)CC1` (stereo not given) it was “inactive”.
Same read-out and setting: then `O=C(NCCN1CCOCC1)c1ccc(Cl)cc1`, with “inactive”; and `CCCC1CCCC(=O)O1` (stereo not given), with “inactive”.
Take `Cc1c(C(=O)NCCO)[n+](=O)c2ccccc2n1[O-]`: the Potency entry was “inactive”.
The same measure, in the same setting: in the case of `CC(C)(C)NC[C@H](O)COc1cccc2c1CCCC2=O` it was “inactive”.
Same read-out and setting: then `CC1(C)[C@H]2CC[C@]1(C)C(=O)C2`, with “inactive”; and `Cc1ccccc1N1CCN(CCc2nnc3n2CCCC3)CC1`, with “inactive”.
The same measure, in the same setting: in the case of `NC12CC3CC(CC(C3)C1)C2` it was “inactive”.
For `C[N+]12CCC(CC1)C(OC(=O)C(O)(c1ccccc1)c1ccccc1)C2` (stereo not given), the Potency result is “inactive”.
On to `CCN(CCO)CCCC(C)Nc1ccnc2cc(Cl)ccc12` (stereo not given), for which the activation is 4.56% [at 8.39 µM].
On to `C=CCON/C(CCC)=C1\C(=O)CC(C)(C)C(C(=O)OC)=C1O`, for which the Potency result is “inactive”.
Same read-out and setting: then `CCOc1ccc2ccccc2c1C(=O)N[C@@H]1C(=O)N2[C@@H]1SC(C)(C)[C@@H]2C(=O)O`, with “inactive”; and `CCN(CC)CCOc1ccc(C(O)(Cc2ccc(Cl)cc2)c2ccc(C)cc2)cc1` (stereo not given), with “inactive”; and `CCCCCOC(=O)CCC`, with “inactive”.
With `COc1cc(-c2nc(NC(=O)c3cc4cc(C)cc(C)c4n3CC(=O)O)sc2CCC2CCCCC2)c(OC)cc1Cl`, the Potency result was “inactive”.
The same measure, in the same setting: in the case of `Cc1ccc(Cl)c(OCC(O)CNC(C)(C)C)c1` (stereo not given) it was “inactive”; in that of `O=C(OC1C[C@H]2CC[C@@H](C1)[N+]21CCCC1)C(O)(c1ccccc1)c1ccccc1` (stereo not given in full), “inactive”.
Same read-out and setting: in the case of `CCOC(=O)[C@H](C)O` it was “inactive”; in that of `C/C(=N/NC(=O)c1ccncc1)C(=O)O`, “inactive”.
Same read-out and setting: then `N#CC1(N)CCCCC1`, with “inactive”; and `Nc1cccc(S(=O)(=O)O)c1`, with “inactive”.
`OC[C@@H](O)[C@H](O)[C@@H](O)[C@@H](O)CO`: the Potency entry is “inactive”.
On the same count and under the same terms, then `O=C(CCCN1CCC(O)(c2ccc(Br)cc2)CC1)c1ccc(F)cc1`, with “inactive”; and `CCCCNS(=O)(=O)c1ccc(C)cc1`, with “inactive”.
As to `CO[C@@H]1[C@H](OC(=O)/C=C/C=C/C=C/C=C/C(=O)O)CC[C@]2(CO2)[C@H]1[C@@]1(C)O[C@@H]1CC=C(C)C`, the Potency entry was “inactive”.
Take `C/C(=C(\CCOP(=O)(O)O)SC(=O)c1ccccc1)N(C=O)Cc1cnc(C)nc1N`: the activation was 3.76% [at 8.39 µM].
With `CC1(C)CC(O)CC(C)(C)N1`, the Potency result is “inactive”.
Consider `C=COCC(C)C`, for which the Potency entry was “inactive”.
Same read-out and setting: then `COc1ccc(N)c([N+](=O)[O-])c1`, with “inactive”; and `CN1CCN(N)CC1`, with “inactive”; and `O=C(Oc1ccccc1C(=O)O)c1ccccc1O`, with “inactive”.
Same read-out and setting: then `CCCCNc1c(C(=O)OCC)c(C)nc2c1cnn2CC`, with “inactive”; and `CCCCCCCC(=O)Oc1c(Br)cc(C#N)cc1Br`, with “inactive”; and `O=C(O)C1CCC1`, with “inactive”.
Still for that read-out and setting: then `N#C/C(=C1\SCC(c2ccccc2Cl)S1)n1ccnc1` (stereo not given), with “inactive”; and `COc1cc(CNC(=O)CCCC/C=C/C(C)C)ccc1O`, with “inactive”.
